Calls of active or inactive are those of the source. How the source made its calls: active means hit-call score of the fitted dose curve at least 0.9, where 1 is the maximum; inactive means score below 0.9.
How the values were obtained:
[1] = read-out: Interleukin-8 (IL8), CXCL8 (gene 3576); assay: BSK_CASM3C_IL8: BioMAP Diversity Plus: CASM3C Assay for Interleukin-8 (IL8) Biomarker Activity (AID 2283042); conditions: primary human coronary artery smooth muscle cells; actives raise or lower the signal;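 further: IL-8 protein level quantified by ELISA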
[2] = read-out: Human Leukocyte Antigen - DR isotype (HLADR), HLA-DRA (gene 3122); assay: BSK_CASM3C_HLADR: BioMAP Diversity Plus: CASM3C Assay for Human Leukocyte Antigen - DR isotype (HLADR) Biomarker Activity (AID 2283043); conditions: primary human coronary artery smooth muscle cells; actives raise or lower the signal;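 further: cell-surface HLA-DR protein level quantified by ELISA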
[3] = read-out: Macrophage colony-stimulating factor (MCSF), CSF1 (gene 1435); assay: BSK_CASM3C_MCSF: BioMAP Diversity Plus: CASM3C Assay for Macrophage colony-stimulating factor (MCSF) Biomarker Activity (AID 2283044); conditions: primary human coronary artery smooth muscle cells; actives raise or lower the signal;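 further: M-CSF protein amount quantified by ELISA after 24 h exposure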
[4] = read-out: Low-density lipoprotein receptor (LDLR), LDLR (gene 3949); assay: BSK_CASM3C_LDLR: BioMAP Diversity Plus: CASM3C Assay for Low-density lipoprotein receptor (LDLR) Biomarker Activity (AID 2283045); conditions: primary human coronary artery smooth muscle cells; actives raise or lower the signal;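 further: LDLR protein level on the cell surface quantified by ELISA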
[5] = read-out: Monocyte Chemoattractant Protein-1 (MCP1), CCL2 (gene 6347); assay: BSK_CASM3C_MCP1: BioMAP Diversity Plus: CASM3C Assay for Monocyte Chemoattractant Protein-1 (MCP1) Biomarker Activity (AID 2283046); conditions: primary human coronary artery smooth muscle cells; actives raise or lower the signal;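 further: MCP-1 level quantified by ELISA 24 h after dosing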
[6] = BSK_CASM3C_Proliferation: Cell Proliferation Assessment in the BioMAP Diversity Plus: CASM3C Assay (AID 2283047); conditions: primary human coronary artery smooth muscle cells;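 further: sulforhodamine B total protein stain as relative cell number at 560 nm; sub-confluent cells exposed 48 h before staining; fitted both ways against DMSO so gain or loss of cell number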
[7] = read-out: Monokine induced gamma interferon (MIG), CXCL9 (gene 4283); assay: BSK_CASM3C_MIG: BioMAP Diversity Plus: CASM3C Assay for Monokine induced gamma interferon (MIG) Biomarker Activity (AID 2283048); conditions: primary human coronary artery smooth muscle cells; actives raise or lower the signal;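 further: MIG protein level measured by ELISA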
[8] = read-out: serum amyloid A (SAA), SAA1 (gene 6288); assay: BSK_CASM3C_SAA: BioMAP Diversity Plus: CASM3C Assay for serum amyloid A (SAA) Biomarker Activity (AID 2283049); conditions: primary human coronary artery smooth muscle cells; actives raise or lower the signal;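 further: SAA protein level quantified by ELISA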
[9] = BSK_CASM3C_SRB: Viability Assessment in the BioMAP Diversity Plus: CASM3C Assay (AID 2283050); conditions: primary human coronary artery smooth muscle cells;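 further: total protein by SRB staining as cytotoxicity measure in parallel cultures; cells exposed to compound for 24 h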
[10] = read-out: Thrombomodulin, THBD (gene 7056); assay: BSK_CASM3C_Thrombomodulin: BioMAP Diversity Plus: CASM3C Assay for Thrombomodulin Biomarker Activity (AID 2283051); conditions: primary human coronary artery smooth muscle cells; actives raise or lower the signal;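 further: thrombomodulin protein level measured by ELISA 24 h after dosing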
[11] = read-out: Tissue Factor, F3 (gene 2152); assay: BSK_CASM3C_TissueFactor: BioMAP Diversity Plus: CASM3C Assay for Tissue Factor Biomarker Activity (AID 2283052); conditions: primary human coronary artery smooth muscle cells; actives raise or lower the signal;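 further: cell surface tissue factor protein level read by ELISA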
[12] = read-out: Interferon-gamma inducible Protein 10 (IP10), CXCL10 (gene 3627); assay: BSK_hDFCGF_IP10: BioMAP Diversity Plus: hDFCGF Assay for Interferon-gamma inducible Protein 10 (IP10) Biomarker Activity (AID 2283053); conditions: primary human foreskin fibroblasts; actives raise or lower the signal
Summary of the method: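 Primary foreskin fibroblasts, human; 24 h compound exposure; IP-10 by ELISA; bidirectional fit vs DMSO.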

[13] = read-out: Urokinase-type plasminogen activator receptor (uPAR), PLAUR (gene 5329); assay: BSK_CASM3C_uPAR: BioMAP Diversity Plus: CASM3C Assay for Urokinase-type plasminogen activator receptor (uPAR) Biomarker Activity (AID 2283054); conditions: primary human coronary artery smooth muscle cells; actives raise or lower the signal;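 further: cell-surface uPAR protein level quantified by ELISA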
[14] = read-out: Vascular cell adhesion molecule 1 (VCAM1), VCAM1 (gene 7412); assay: BSK_CASM3C_VCAM1: BioMAP Diversity Plus: CASM3C Assay for Vascular cell adhesion molecule 1 (VCAM1) Biomarker Activity (AID 2283055); conditions: primary human coronary artery smooth muscle cells; actives raise or lower the signal;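 further: VCAM-1 protein level quantified by ELISA on the cells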
[15] = read-out: Collagen III, COL3A1 (gene 1281); assay: BSK_hDFCGF_CollagenIII: BioMAP Diversity Plus: hDFCGF Assay for Collagen III Biomarker Activity (AID 2283056); conditions: primary human foreskin fibroblasts; actives raise or lower the signal
Summary of the method: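 Human foreskin primary fibroblasts were exposed to test chemicals for 24 h, after which collagen III was quantified by ELISA. Activity was fitted bidirectionally against DMSO as negative control and baseline.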

[16] = read-out: Epidermal growth factor receptor (EGFR), EGFR (gene 1956); assay: BSK_hDFCGF_EGFR: BioMAP Diversity Plus: hDFCGF Assay for Epidermal growth factor receptor (EGFR) Biomarker Activity (AID 2283057); conditions: primary human foreskin fibroblasts; actives raise or lower the signal
Summary of the method: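 hDFCGF system, primary human foreskin fibroblasts; compound 24 h; EGFR measured by ELISA; DMSO = negative control/baseline; bidirectional fitting.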

[17] = read-out: Interleukin-8 (IL8), CXCL8 (gene 3576); assay: BSK_hDFCGF_IL8: BioMAP Diversity Plus: hDFCGF Assay for Interleukin-8 (IL8) Biomarker Activity (AID 2283058); conditions: primary human foreskin fibroblasts; actives raise or lower the signal
Summary of the method: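 hDFCGF human dermal fibroblasts; 24 h chemical exposure; IL-8 by ELISA; bidirectional curve fit vs DMSO baseline; gain or loss of signal scored.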

[18] = BSK_hDFCGF_Proliferation: Cell Proliferation Assessment in the BioMAP Diversity Plus: hDFCGF Assay (AID 2283059); conditions: primary human foreskin fibroblasts;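 further: curves fitted for both rise and fall of signal versus DMSO baseline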
Summary of the method: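 Total protein read at 560 nm after 0.1% SRB staining of TCA-fixed human skin fibroblasts, […]. Activity is fitted in both directions relative to DMSO as baseline.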

[19] = read-out: Macrophage colony-stimulating factor (MCSF), CSF1 (gene 1435); assay: BSK_hDFCGF_MCSF: BioMAP Diversity Plus: hDFCGF Assay for Macrophage colony-stimulating factor (MCSF) Biomarker Activity (AID 2283060); conditions: primary human foreskin fibroblasts; actives raise or lower the signal
Summary of the method: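 Human foreskin primary fibroblasts were treated with test chemical for 24 h, and M-CSF was then measured by ELISA. Data were fitted bidirectionally against DMSO as the negative control and activity baseline.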

[20] = BSK_hDFCGF_SRB: Viability Assessment in the BioMAP Diversity Plus: hDFCGF Assay (AID 2283061); conditions: primary human foreskin fibroblasts;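 further: cells exposed to compound for 24 h before the read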
Summary of the method: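 Human foreskin primary fibroblasts were treated with compound and assessed 24 h after dosing. Total protein was measured by sulforhodamine B staining (0.1% SRB after 10% TCA fixation, 560 nm read) as a cytotoxicity marker, with bidirectional fitting against DMSO baseline.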

Measured: AC50

CNCc1cc(F)ccc1Oc1ccc(Cl)c(Cl)c1
active: [4] 13.8 µM | [6] 22 µM | [18] 23.8 µM
not listed: [20]
inactive: all other assays above

CC=Cc1ccc(O)c(OC)c1
active: [18] 24.6 µM
not listed: [20]
inactive: all other assays above

CCOc1ccc2c(c1)C(C)=CC(C)(C)N2
active: [12] 20 µM | [15] 15.1 µM | [18] 24.3 µM | [19] 6.14 µM
not listed: [20]
inactive: all other assays above

CCCCCCCCCCC
not listed: [20]
inactive: all other assays above

COC(=O)c1ccc(O)cc1
not listed: [20]
inactive: all other assays above

COc1ccc2c(c1)c(CC(=O)O)c(C)n2C(=O)c1ccc(Cl)cc1
active: [15] 20 µM | [18] 13.1 µM
inactive: all other assays above

CN[C@H]1CC[C@@H](c2ccc(Cl)c(Cl)c2)c2ccc(S(N)(=O)=O)cc21
active: [1] 35.3 µM | [2] 32.5 µM | [3] 28.2 µM | [4] 34.8 µM | [5] 30.4 µM | [6] 14.7 µM | [7] 31.2 µM | [8] 36 µM | [9] 31.3 µM | [11] 9.57 µM | [12] 26 µM | [13] 27.3 µM | [14] 31.4 µM | [15] 20 µM | [16] 32.7 µM | [17] 34.1 µM | [18] 10.3 µM | [19] 20 µM
inactive: [10]

CCCc1cc(=O)[nH]c(=S)[nH]1
not listed: [20]
inactive: all other assays above

CC1=C(/C=C/C(C)=C/C=C/C(C)=C/CO)C(C)(C)CCC1
active: [6] 20.9 µM | [10] 12.2 µM | [12] 27.4 µM | [16] 27.8 µM | [18] 12.4 µM | [19] 24.2 µM | [20] 37.8 µM
inactive: all other assays above

Cc1nc(C)nc(N2C[C@@H](C)N(c3ccnc([C@@H](C)O)n3)[C@@H](C)C2)n1
not listed: [20]
inactive: all other assays above

Cc1ccccc1Cl
not listed: [20]
inactive: all other assays above

CC1(C)NC(=O)NC1=O
inactive: all assays above

Oc1ccc2c(c1)OC[C@@H](N1CCC(O)(c3ccc(F)cc3)CC1)[C@H]2O
not listed: [20]
inactive: all other assays above

COCCOC[C@H](CC1(C(=O)NC2CCC(C(=O)O)CC2)CCCC1)C(=O)Oc1ccc2c(c1)CCC2 (some centres undefined)
not listed: [20]
inactive: all other assays above

Source: PubChem BioAssay (EPA / NIEHS)
